Among the data in PubChem BioAssay (NCI) are growth values, retold here.

About 83,000 compounds went through this panel and 20% of them were active in at least one assay; those are over-represented in the sample as a whole.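 Cell lines were cultured in 96-well plates, exposed to a single compound concentration, and assessed for percent growth 48 hours later.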 A number with no mark means an inactive call. Activity calls are given as the source filed them.

For the assay, the system named is SR leukemia. Nature of the assay: NCI-60 one-dose screen, 48 h (100 = growth as untreated, 0 = no growth, -100 = all killed). The conditions noted are these: 10 µM unless noted. The procedure:
Growth inhibition of the SR human tumor cell line is measured as a screen for anti-cancer activity. Cells are grown in 96 well plates and exposed to the test compound for 48 hours. Compounds are tested at a single concentration, which is 10^-5 M for most compounds. The reported endpoint is percent growth (GI% or GIPRCNT), where numbers from 0 - 100% represent growth inhibition, and numbers from -100% - 0 represent cell death. For example, a value of 40 represents 60% growth inhibition. A value of 0 means no net growth occurred over the course of the experiment. A value of -40 indicates 40% of cells at the beginning of the experiment died by the end of the experiment. A value of -100 means all cells are dead at the end of the experiment.
NCI-60 Human Tumor Cell Lines Screen was performed using the standard one-dose NCI protocol, which is described in more detail at https://dtp.cancer.gov/discovery_development/nci-60/default.htm.
Compounds with GIPRCNT values below 10 were considered active. Activity score was based on GIPRCNT using the following formula: […]
Score is 0 for GIPRCNT values of 100 or above, 50 for GIPRCNT values of 0, and 100 for GIPRCNT values of -100.
Take `COc1ccc(OC2=C(C#N)C(=N)N3c4ccccc4Sc4ccccc4C3N2)cc1` (stereo not given): the growth is 104%.
The result for `COc1ccc(S(=O)(=O)ON=C2C=C(C)C(=O)C(C)=C2)cc1` reads 31.8%; that for `O=C1/C(=C/c2ccc(Cl)cc2)CN(Cc2cn(CCCNc3ccnc4cc(Cl)ccc34)nn2)C/C1=C\c1ccc(Cl)cc1`, -31.9% (active).
Next, `COCCOC1=C(Cl)C(=O)c2ccccc2C1=O`: 0.0172% (active); `Cc1ccc(N(CSc2ccc(Cl)cc2)CSc2ccc(Cl)cc2)cc1`: 11.2%.
Next, `CCSc1nnc2c3cc(Br)ccc3n(C)c2n1`: 92.7%.
For the compound `COc1ccc(/C=N/NC(=O)c2cnn3c2NC(c2ccccc2)C3)cc1OC1CCCC1` (stereo not given), the growth was 47.2%.
Take `O=S(=O)(/N=C1C=C/C(=N\S(=O)(=O)c2ccccc2)c2ccccc2\1)c1ccccc1`: the growth was 107%.
Next, `Cc1ccccc1-n1nnc(C(=O)Nc2nc(-c3ccccc3)c(-c3ccccc3)s2)c1C`: 69.5% [50 µM].
The result for `Cc1ccc(N=c2nc3sc4c(C)ccc(C)c4n3c(N)c2C#N)cc1` reads 111%.
As for `Clc1ccc(Nc2nc(Nc3ccccc3)nc(Nc3ccc(-c4cc(-c5ccc(Cl)cc5)on4)cc3)n2)cc1`, the growth was 51.5%.
Next, `COc1cccc(C2CC(=O)Nc3cc4c(cc32)CCC4)c1OC` (stereo not given): 3.06% (active); `COc1nc2c(cc1S(=O)(=O)c1ccccc1)CCc1c-2cnn1-c1ccccc1`: 45.4%; `Cc1ccc2nc(NC(=O)CSC(=S)N3CCN(C)CC3)sc2c1`: 138%.
As to `Cc1cccc2c(=O)c3c(sc12)c(NCCCN)nc1ccccc13`, the growth is -5.48% (active).
Next, `O=C(COc1cccc(/C=C2\COc3ccccc3C2=O)c1)c1ccccc1`: -62.4% (active); `Clc1ccc2c(N3CCN(c4ccnc(NC5CCCCC5)n4)CC3)ccnc2c1`: -36% (active); `COc1ccc(-c2cc(=O)oc3c4c(ccc23)OCN(Cc2ccc(F)cc2)C4)cc1`: 54.7%.
The result for `COc1ccc(-c2nc3sc(C)nn3c2-c2nc3cc(C)c(C)cc3[nH]2)cc1` reads 76.6%; that for `Cc1ccc(C(=O)Nc2ccccc2N)cc1`, 68%.
The result for `c1ccc2c(c1)oc1cc3c(cc12)nnc1cccn13` reads 94.6%; that for `CC(=O)OCC1OC([S-])C(OC(C)=O)C(OC(C)=O)C1OC(C)=O.[Au+].c1ccc(CN2[CH-]N(Cc3ccccc3)C(c3ccccc3)=C2c2ccccc2)cc1`, -8.38% [4.75 µM] (active); that for `O=C(CCc1nnc2sc(/C=C\c3ccccc3)nn12)c1nc2ccccc2[nH]1`, 63.5%.
`COc1ccc(-n2ncc3c2ccc2cc(S(=O)(=O)c4ccccc4)c(=O)n(C)c23)cc1`: the growth was 86.1%.
The result for `O=C1OCC2=C1C(c1ccc3c(c1)OCO3)CC(=O)N2c1cccc(Cl)c1` (stereo not given) reads 98.6%; that for `Fc1ccccc1Nc1ccc2nnc(-c3ccncc3)n2n1`, 89.4%; that for `COc1ccc(C2CC(c3cc(OC)c(OC)c(OC)c3)=NN2c2ccc(S(N)(=O)=O)cc2)cc1` (stereo not given), 33.2%.
With `COc1ccc(-c2nc3sc(C)cn3c2/C=C/C(=O)c2cc(OC)c(OC)c(OC)c2)cc1`, the growth was 48.5%.
Next, `COc1ccc(OC)c(C2C(C#N)=C(N)Oc3cc(O)ccc32)c1` (stereo not given): 80%; `C[C@]1(CO)C[C@@H](O)C[C@]2(C)[C@@H]1CC[C@@]13C[C@@H]4[C@@H](C[C@H]12)[C@]4(C)C3`: 118%.
Next, `Cn1c2ccc(Cl)cc2c2nn(C(=O)c3ccccc3)c(=O)nc21`: 93%; `FCOC(C(F)(F)F)C(F)(F)F`: 86.2%.
The result for `CS(=O)(=O)Nc1cccc(C(=O)NCc2ccc(N3CCOCC3)cc2)c1` reads 93.3%; that for `COc1ccc(S(=O)(=O)c2ccc(C(N)=O)cc2)cc1NC(=O)c1[nH]c(C)c2c1CCCCC2=O`, 50%.
In the case of `C=CCCCCCCCCC(=O)[O-].C=CCCCCCCCCC(=O)[O-].[Zn+2]`, the growth is 91.1%.
Next, `COc1nc2c(cc1S(=O)(=O)c1ccccc1)CCc1c-2cnn1-c1ccccc1Cl`: 37.9%; `COc1ncnc2c1ncn2C/C(Br)=C(\Br)CCl`: 8.2% (active).
As for `CC[Si](CC)(CC)OC1[C@@H](O[Si](CC)(CC)CC)[C@@H](CNC(=O)NC)O[C@H]1n1cnc2c(NC(=O)Nc3ccccc3)ncnc21` (stereo not given in full), the growth was 14.8%.
The result for `Cc1ccc(-c2c3c(N)c4c(nc3nc3c2c(C)nn3-c2ccccc2)CCCC4)cc1` reads -4.06% (active); that for `O=C1C(OCCOc2ccccc2)=C(OCCOc2ccccc2)C(=O)c2ccccc21`, 60.1%.
